This note sets out measurements from PubChem BioAssay (NCI).

What all share (experiment): NCI-60 one-dose screen, 48 h (100 = growth as untreated, 0 = no growth, -100 = all killed)
Holding throughout (settings): 10 µM unless noted

The subject of assay [1] is SR leukemia.
Assay [2] deals with RPMI-8226 leukemia.
For assay [3], the system named is OVCAR-8 ovarian.
The test system of assay [4] is OVCAR-4 ovarian.
Assay [5] relates to SK-OV-3 ovarian.
In assay [6] the test system is IGROV1 ovarian.
For assay [7], the system named is OVCAR-3 ovarian.
Assay [8] concerns HS 578T breast.
In assay [9] the test system is NCI/ADR-RES ovarian.
The subject of assay [10] is T-47D breast.
Assay [11] deals with BT-549 breast.
Assay [12] has as its system MDA-MB-435 melanoma.
The subject of assay [13] is SW-620 colon.
For assay [14], the system named is HCT-116 colon.
For assay [15], the system named is HCC-2998 colon.
In assay [16] the test system is KM12 colon.
For assay [17], the system named is MDA-MB-468 breast.
Assay [18] relates to MCF7 breast.
The test system of assay [19] is OVCAR-5 ovarian.

Compounds without any hit were thinned out: in the full panel of roughly 83,000, 20% have a hit.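 Method: cells in 96-well plates; compound added at one concentration; 48 h incubation; percent growth measured; values under 10 scored active.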 Values without a mark were called inactive. The source made the active and inactive calls.

Consider `COc1ccc2c(c1)c(/C=N/Nc1ccc3ccccc3n1)cn2C`, for which the growth in assay [1] was -17.3% (active); in assay [2], -26.7% (active); in assay [3], 28.9%; in assay [4] it was 12.3%; in [5], 54%; in [6], 16.4%. Also, the growth in assay [7] was -34.2% (active); in [8], 18.2%; in [9], 2.35% (active); in assay [10], 3.98% (active); in assay [11] it was 51.4%; in assay [12], 11.2%. Besides, the growth in [13] was -67.3% (active); in assay [14], -99.5% (active); in assay [15] it was -59.6% (active); in assay [16], -66.5% (active); in assay [17], -41.6% (active).

For the molecule `Cn1cc(-c2nnc(N)nc2-c2c[nH]c3ccc(F)cc23)c2cccnc21`, the growth in [1] was 25.5%; in assay [2], 49.1%; in assay [3], 49.3%; in assay [4], 77.6%; in [5] it was 65.8%; in [6], 40.7%. The growth in [7] is 25.3%; in assay [8] it was 42%; in [9], 72.9%; in assay [10] it was 40.7%; in [11], 34%; in [12], -21.8% (active). Besides, the growth is 19.3% in assay [13]; 23.6% in [18]; 15.1% in assay [14]; 65.8% in [15]; 22.3% in [16].

For the molecule `Cn1cc(-c2cc3nc(-c4cn(C)c5ncc(Br)cc45)cc(N)n3n2)c2cc(Cl)ccc21`, the growth is -28.1% (active) in [1]; -4.61% (active) in assay [2]; -54.4% (active) in assay [3]; -59.4% (active) in [4]; -69.2% (active) in assay [5]; -73.1% (active) in assay [6]. Also, the growth was -54.4% (active) in [7]; -36.1% (active) in [8]; -58.4% (active) in assay [9]; -62% (active) in assay [10]; -78.8% (active) in assay [11]; -88.4% (active) in assay [12]. For the same molecule, the growth in [13] was -81.5% (active); in [14], -89.3% (active); in [15], -99.1% (active); in [16], -58.5% (active); in assay [17] it was -88.5% (active).

For the molecule `COc1ccc(NC(=O)[C@H](CO)NC(=O)OC(C)(C)C)cc1C(=O)Nc1cccc(C2CC(=O)c3c(cc(OC)c(OC)c3OC)O2)c1` (some centres not stated), the growth in assay [1] was 25.3%; in assay [2] it was 23%; in assay [3], 26.3%; in assay [4] it was 57.7%; in assay [5] it was 87.8%; in assay [6], 43.1%. The growth in assay [7] is 47.7%; in assay [8], 53.6%; in assay [9], 71.6%; in assay [10] it was 25.8%; in assay [11], 12.7%; in assay [12], 41.1%. The growth in assay [13] is 73.9%; in [18] it was 30%; in [14], 32.3%; in assay [15], 83%; in assay [16], 43.8%; in assay [17], 36.2%.

As for `NC(=S)Nc1cccc(NC(N)=S)c1`, the growth was 109% in assay [2]; 94% in [3]; 104% in assay [19]; 94.6% in assay [4]; 126% in assay [5]; 97.5% in assay [6]. Further, the growth in assay [7] is 88.5%; in [8], 105%; in [9] it was 97.6%; in assay [10], 86.8%; in assay [11], 115%; in [12], 97.3%. For the same molecule, the growth in [13] is 107%; in [18], 91.7%; in assay [14], 107%; in [15] it was 117%; in assay [16], 87.6%; in assay [17], 86.5%.

`CCCCNC(=S)Nc1ccc(OCc2nc3ccccc3[nH]2)cc1`: the growth in assay [1] was 53.7%; in assay [2], 58.8%; in [3] it was 59.3%; in assay [4] it was 57.2%; in assay [5] it was 113%; in [7] it was 60.3%. In addition, the growth in assay [8] was 92.3%; in assay [9], 65.9%; in assay [10], 45.3%; in assay [11] it was 65.9%; in assay [12], 49.6%; in assay [13], 91.5%. Moreover, the growth is 46.5% in [18]; 63.7% in [14]; 59.6% in assay [15]; 1.01% (active) in assay [16]; 69.6% in assay [17].

Consider `CN1CCN(c2ccc(C(=O)/C=C/c3cc(C(F)(F)F)cc(C(F)(F)F)c3)cc2)CC1`, for which the growth is -19.4% (active) in [2]; -93.4% (active) in assay [3]; -95.8% (active) in assay [19]; -23.8% (active) in assay [4]; -89.5% (active) in [5]; -36.6% (active) in assay [6]. The growth in assay [7] is -54.4% (active); in assay [8], 26.9%; in [9], -39.3% (active); in [10] it was -68.7% (active); in assay [12], -60.8% (active); in [13] it was -44.8% (active). Moreover, the growth was -82.3% (active) in [18], -87.4% (active) in assay [14], -91% (active) in assay [15] and -56.8% (active) in assay [16].

Take `C/C(=N\Nc1ccc(S(N)(=O)=O)cc1)c1ccc(N=Nc2c(Nc3ccccc3)[nH][nH]c2=O)cc1`: the growth in assay [2] is 3.47% (active); in [3], -20.2% (active); in assay [19] it was 58.3%; in [4], 42.6%; in [5] it was -15.5% (active); in assay [6] it was 43.3%. For the same molecule, the growth in assay [7] is -2.25% (active); in assay [8] it was 21.5%; in [9] it was 89.6%; in assay [10], -30.8% (active); in [12], -13.6% (active); in [13], 18.1%. For the same molecule, the growth in assay [18] was -31.2% (active); in [14], 0.299% (active); in assay [15] it was -24.6% (active); in assay [16], 3.69% (active); in assay [17], -35.6% (active).
